# Shown are actives, neighbours in structure and some others; about 1.3% of the full set was active somewhere.
# LYPLA1 inh: counter-screen for PME1 inhibitors: inhibitors of human LYPLA1; recombinant LYPLA1, FP-Rh probe fluorescence polarization; inhibition, % at 5.9 µM; actives 0.16% (n = 320,000); AID 2174;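 active means inhibition above the mean of all tested compounds plus 3 SD, set per campaign, cut at about 14% in these data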;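 further: inhibitors block serine hydrolase probe labeling of LYPLA1 so polarization falls; 0% = enzyme with DMSO and 100% = wells lacking LYPLA1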
# Target sequence (O75608 whole entry, looked up): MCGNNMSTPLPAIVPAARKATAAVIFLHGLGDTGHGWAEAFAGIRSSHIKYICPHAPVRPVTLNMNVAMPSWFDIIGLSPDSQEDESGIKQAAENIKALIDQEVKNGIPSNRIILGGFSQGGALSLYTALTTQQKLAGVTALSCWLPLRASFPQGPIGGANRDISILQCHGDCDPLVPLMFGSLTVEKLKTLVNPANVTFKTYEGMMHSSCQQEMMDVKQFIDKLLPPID
# ZTA counter: counter-screen for EBNA-1 inhibitors: inhibitors of Epstein-Barr virus ZTA | P03206 | ZTA-DNA binding, fluorescence polarization | inhibition, % at 11 µM | actives 0.15% (n = 320,000); in the data active means inhibition above about 33%
# Target sequence (P03206 whole entry, looked up): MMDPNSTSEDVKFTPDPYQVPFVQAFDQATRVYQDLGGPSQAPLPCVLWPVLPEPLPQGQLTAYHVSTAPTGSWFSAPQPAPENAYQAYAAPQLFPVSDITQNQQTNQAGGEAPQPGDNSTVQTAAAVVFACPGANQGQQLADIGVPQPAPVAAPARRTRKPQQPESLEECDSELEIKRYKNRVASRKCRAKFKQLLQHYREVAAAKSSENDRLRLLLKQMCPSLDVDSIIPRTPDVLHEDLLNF
# EBNA-1 inh: blocks EBNA-1 binding to DNA; EBNA-1 DNA binding, fluorescence polarization; inhibition, % at 14.8 µM; actives 0.34% (n = 300,000); AID 1950; in the data active means inhibition above about 28%
# PREPL inhibitor: human PREPL enzyme inhibition. Q4J6C6. recombinant PREPL, fluorescence polarization activity-based probe. inhibition, % at 5.96 µM. actives 0.68% (n = 320,000);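 further: 0% = enzyme with DMSO and 100% = wells lacking enzyme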
# LYPLA2 counter: LYPLA2 (human) inhibition in PME1 counter-screen | O95372 | inhibition, % at 5.9 µM | recombinant LYPLA2, FP-Rh probe fluorescence polarization | actives 0.38% (n = 320,000);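 active means inhibition above the screen-wide mean plus 3 SD, limit set per campaign, cut at about 26% in these data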;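 further: 0% = LYPLA2 with DMSO and 100% = wells lacking LYPLA2 enzyme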
# PREPL inh cf: confirmation of human PREPL enzyme inhibitors; shares compounds with PREPL inhibitor; recombinant PREPL, fluorescence polarization activity probe; inhibition, % at 5.96 µM; actives 67% (n = 2,000); AID 2803;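 further: 0% = protein with DMSO and 100% = wells lacking protein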
# An asterisk follows results filed as active; / = not tested or not shown. Unless noted, no stated cut-off is given here; in the data, active means inhibition above about 43%; inactive means the rest.
SMILES,LYPLA1 inh,ZTA counter,EBNA-1 inh,PREPL inhibitor,LYPLA2 counter,PREPL inh cf
O=C(NC1C(=O)NNC1c1ccccc1)c1ccc(F)cc1 (stereo not drawn),1.1,-1.9,-1.3,-6.8,-2.5,/
COc1ccc(OC)c(NC(=O)c2cc3c(=O)n4ccccc4nc3n2C)c1,2.5,-10.3,-2.6,20.6,6.5,/
Cc1cnc(=O)[nH]c1SCc1ccc([N+](=O)[O-])cc1,-0.3,12.6,-1.4,-1.4,7.2,/
O=C(COC(=O)Cc1ccc(S(=O)(=O)N2CCOCC2)s1)Nc1ccc([N+](=O)[O-])cc1,-2.1,-8.3,/,45.4*,5.3,38.1
COc1ccc(NC(=O)Nc2cccnc2)cc1,0.5,-3.9,1.0,3.2,7.0,/
CCn1c(C)nc2cc(C(=O)N/N=C/c3cccc(O)c3O)ccc21,-8.3,-15.8,0.1,44.6*,-7.3,39.3
Cc1ccc(S(=O)(=O)Nc2ccc3c(c2)CC(=O)N([C@H](C)CO)C[C@H](C)[C@H](CN(C)Cc2ccc4c(c2)OCO4)O3)cc1,/,/,/,51.2*,/,52.9*
CCOc1cccc(CNc2ccc(O)cc2)c1OCc1ccc(Cl)cc1,-1.2,-2.8,-5.5,24.4,5.3,/
O=C(NNC(=O)c1ccccc1OCc1ccc(F)cc1)c1ccncc1,-4.8,-11.8,-5.0,4.7,-0.4,/
CCc1c(C)nc2cc(-c3ccc(OC)c(OC)c3)nn2c1N1CCCC1,2.9,-11.1,0.6,45.3*,10.6,38.1
COc1ccc(C(=O)CSc2cc(C)nc(SCC(=O)c3ccc(C)cc3)n2)cc1,2.7,-9.5,1.8,-3.4,2.9,/
CN(C)c1ccc(C(CN)c2c[nH]c3ccccc23)cc1 (stereo not drawn),2.5,-9.6,3.4,61.1*,2.1,57.2*
Cc1ccc(-c2[nH]c3ccccc3c2SCCN)cc1,-1.1,-4.8,-4.3,57.0*,-2.1,41.1
C#CCOCCOCCOCCNc1nc(N2CCN(C(=O)[C@H](CCCCN)n3cc([C@@H](N)CO)nn3)CC2)nc(N2CCN(C(=O)[C@H](Cc3cc4ccccc4[nH]3)n3cc([C@@H](N)Cc4ccc(O)cc4)nn3)CC2)n1,-3.8,0.2,2.8,55.2*,1.9,50.3*
O=C1NC(c2ccc(Br)cc2)Oc2ccccc21 (stereo not drawn),-3.0,-20.1,-0.5,2.8,-0.7,/
Nc1c(N2CCN(c3ccccc3)CC2)c2ccccc2oc1=O,1.1,-19.0,-6.8,50.5*,8.9,42.1
COCCCNC(=O)/C(C#N)=C/c1c(N2CCN(c3ccc(OC)cc3)CC2)nc2c(C)cccn2c1=O,-2.1,-14.8,2.8,50.7*,8.3,51.8*
COc1ccc2cc(C(=O)N3CCN(c4ccccc4OC)CC3)[nH]c2c1,-1.8,4.4,15.9,1.9,11.7,/
CCc1ccc2nc(N(CCCN(C)C)C(=O)c3ccc(S(=O)(=O)N4CCCC4)cc3)sc2c1,1.8,-0.5,1.4,-5.1,5.8,/
CN(C)c1ccc(NC(=O)c2cc3c(=O)n4ccccc4nc3n2C)cc1,2.7,11.4,5.6,43.5*,-1.5,17.1
NNc1ncnc2sc3c(c12)CCC3,1.7,-18.8,-2.1,43.9*,-1.9,21.9
C[C@@H]1CN([C@@H](C)CO)C(=O)Cc2cc(NC(=O)Nc3ccc4c(c3)OCO4)ccc2O[C@@H]1CN(C)C(=O)NC1CCCCC1,/,/,/,54.0*,/,45.7*
Cc1ccsc1C(=O)OCC(=O)NCc1ccc(Cl)cc1,-0.9,16.6,/,-3.4,0.6,/
Cc1ccc(CSc2ccc3nnc(-c4ccccn4)n3n2)cc1,-4.0,7.5,7.2,50.4*,3.7,38.5
C#CCOCCOCCOCCNc1nc(N2CCN(C(=O)[C@H](CCCCN)n3cc([C@@H](N)CC(C)C)nn3)CC2)nc(N2CCN(C(=O)[C@H](Cc3cc4ccccc4[nH]3)n3cc([C@@H](N)Cc4ccc(O)cc4)nn3)CC2)n1,0.0,-6.2,3.3,49.3*,-3.1,51.9*
SMILES,LYPLA1 inh,ZTA counter,EBNA-1 inh,PREPL inhibitor,LYPLA2 counter,PREPL inh cf
O=C(Cn1c(=O)oc2ccccc21)Nc1ccc(F)cc1,2.7,5.0,-4.2,7.8,4.7,/
O=C(CSc1nnc(CNC(=O)c2ccccc2)o1)Nc1nccs1,2.6,-17.2,4.1,8.1,5.4,/
O=C(CSc1cccc(C(F)(F)F)c1)Nc1ccc(N2CCOCC2)cc1,/,/,/,46.9*,/,55.2*
C[C@@H]1NC(=O)[C@H](CCCN=C(N)N)NC(=O)c2cc([N+](=O)[O-])cc(I)c2NCCC[C@@H](C(N)=O)NC1=O,-2.8,-13.6,7.6,43.4*,-0.8,22.1
COc1ccc(-c2c[n+]3c4n2CCCCC4=C(c2ccccc2)C3)cc1,3.6,-0.8,3.4,53.5*,5.8,38.1
OC1CCN(c2c3c(nc4cc(-c5cccc(F)c5)nn24)CCCC3)CC1,3.6,-21.4,2.9,44.1*,7.2,30.5
c1cc(Nc2ncnc3sc4c(c23)CCC4)ccn1,-3.6,-17.2,-5.6,3.1,5.5,/
O=C(CSc1ccccc1F)Nc1ccc(N2CCOCC2)cc1,1.6,0.1,/,54.7*,-2.6,51.9*
C#CCOCCOCCOCCNc1nc(N2CCN(C(=O)C(Cc3cc4ccccc4[nH]3)n3cc(C(N)C(C)CC)nn3)CC2)nc(N2CCN(C(=O)C(Cc3cc4ccccc4[nH]3)n3cc(C(N)C(C)CC)nn3)CC2)n1 (stereo not drawn),-3.2,14.3,-3.5,49.5*,-0.1,62.0*
O=C(NCC(c1ccco1)N1CCc2ccccc21)c1cccc([N+](=O)[O-])c1 (stereo not drawn),-0.3,-16.7,-3.4,-10.2,5.9,/
CNC(=O)/C(C#N)=C/c1c(N2CCN(c3ccc(OC)cc3)CC2)nc2c(C)cccn2c1=O,1.9,6.4,4.2,52.2*,7.5,43.9*
c1ccc(N2CCN(c3nc(-c4ccccn4)nc4ccccc34)CC2)cc1,2.5,-3.5,0.4,82.7*,2.2,79.4*
COc1cccc(-c2ccc(SCC(=O)NC3CCCCC3)nn2)c1,-0.3,-0.6,12.3,43.7*,-0.4,42.8
COc1cc(/C=C2/NC(=O)NC2=O)ccc1OCC(=O)Nc1ccc(F)cc1,2.4,-14.2,-7.7,86.6*,5.2,10.2
C#CCOCCOCCOCCNc1nc(N2CCN(C(=O)[C@H](CCCCN)n3cc([C@@H](N)C(C)CC)nn3)CC2)nc(N2CCN(C(=O)[C@H](Cc3cc4ccccc4[nH]3)n3cc([C@@H](N)C(C)CC)nn3)CC2)n1 (stereo partly drawn),/,/,/,57.1*,/,53.2*
CC1CCCCN1Cc1c(O)ccc2c(=O)c(-c3nc4ccccc4s3)c(N)oc12 (stereo not drawn),-1.8,-7.5,-10.1,51.4*,1.0,50.7*
O=c1[nH]nc(N2CCOCC2)c(=O)[nH]1,3.4,10.3,0.1,-1.7,2.4,/
CN(Cc1ccccc1)C(=O)C1CCN(S(=O)(=O)c2ccc3nc4c(c(C(=O)O)c3c2)CCCC4)CC1,-6.3,16.9,-19.0,6.2,8.5,/
C#CCOCCOCCOCCNc1nc(N2CCN(C(=O)[C@H](CCC(=O)O)n3cc([C@@H](N)[C@H](C)CC)nn3)CC2)nc(N2CCN(C(=O)[C@H](CCC(=O)O)n3cc([C@@H](N)CCSC)nn3)CC2)n1,/,/,/,7.1,/,/
Cc1ccc(S(=O)(=O)NCCNc2ccc(Br)c(C)c2)cc1,/,/,/,-55.6,/,/
Cc1nn(C)cc1CN(C)C(=O)c1nn2c(c1Cl)NC(c1cccs1)CC2C(F)(F)F (stereo not drawn),-1.1,-0.7,-9.7,10.5,0.0,/
COc1cc(O)c(C(CCN2CCCC2)c2cc(OC)c(OC)c(OC)c2)c(OC)c1 (stereo not drawn),1.0,-1.7,-1.6,44.8*,2.3,47.5*
CCOC(=O)C1(C)/C(=N/Nc2ccc(S(N)(=O)=O)cc2)C(=O)C(=O)N1c1ccccc1 (stereo not drawn),-3.8,-22.0,-4.3,4.5,-1.9,/

# Screens from PubChem.
